A selection: hits, their analogues and other compounds. The true share with any hit is near 22%.
Shiga inhibitor – Shiga toxin inhibition. 290,000 tested, 9.2% active. AID 2315. inhibition, % at 38.7 µM. Vero cells, Shiga toxin protein synthesis inhibition reporter; in the data active means inhibition mostly above about 28%, no sharp cut-off; inactive means mostly below about 43%; further: 0% is about no effect
LmPK inh – blocks Leishmania mexicana pyruvate kinase activity | Q27686 | purified LmPK, Kinase-Glo ATP luminescence, 1 h | Potency, µM (titrated, usually from 57.5 µM), for inactives: top-dose activity change, negative = inhibition, actives largely listed as inhibitors | 290,000 tested, 0.37% active; further: potency means the concentration at half of the fitted maximal effect; on the % scale 0 is the no-effect control and ±100 the full control effect
Target sequence (Q27686 whole entry, looked up): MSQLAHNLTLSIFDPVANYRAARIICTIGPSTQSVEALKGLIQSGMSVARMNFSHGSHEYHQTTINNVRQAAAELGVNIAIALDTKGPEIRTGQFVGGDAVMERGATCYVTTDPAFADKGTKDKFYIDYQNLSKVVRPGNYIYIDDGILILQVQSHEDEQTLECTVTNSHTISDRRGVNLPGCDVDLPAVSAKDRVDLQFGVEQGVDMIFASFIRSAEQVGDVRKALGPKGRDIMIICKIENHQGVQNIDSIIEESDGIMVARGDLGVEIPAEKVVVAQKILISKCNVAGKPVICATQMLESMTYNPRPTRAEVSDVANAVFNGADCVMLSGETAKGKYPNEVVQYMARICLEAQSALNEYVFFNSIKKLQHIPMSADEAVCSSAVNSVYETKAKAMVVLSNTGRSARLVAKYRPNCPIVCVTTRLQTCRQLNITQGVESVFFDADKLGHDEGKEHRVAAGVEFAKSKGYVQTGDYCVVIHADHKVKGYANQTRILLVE
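In 50 mM imidazole pH 7.2 with 7 mM MgCl2, LmPK (0.1 nM) turned over PEP (0.5 mM) and ADP (0.1 mM) for 1 h at room temperature. Luciferase read-out of ATP.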
Pf growth 96h – P. falciparum growth inhibition at 96 hours; P. falciparum luciferase reporter growth, 96 h; Potency, µM (top dose mostly 28.7 µM), without a hit: top-dose activity change, negative = inhibition, hits mostly inhibitors; 320,000 tested, 6.9% active; further: potency means the concentration at half of the fitted maximal effect; on the % scale 0 is the no-effect control and ±100 the full control effect
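Luminescence readout: decreased luciferase signal marks inhibited growth of reporter-expressing P. falciparum in infected red cells (2% hematocrit, 0.05% parasitemia final), exposed to compound two generations (96 h, 37 C, 5% CO2).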
Pf growth 48h – P. falciparum growth inhibition at 48 hours (one generation); P. falciparum luciferase growth in erythrocytes, 48 h; Potency, µM (top dose mostly 28.7 µM), for inactives: at the highest dose activity change, negative = inhibition, most hits filed as inhibitors; 310,000 tested, 5.9% active; AID 504832; further: potency means the concentration at half of the fitted maximal effect; on the % scale 0 is the no-effect control and ±100 the full control effect
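Luminescence readout; reporter = integrated firefly luciferase in P. falciparum. RBC culture at 2% hematocrit, 0.1% parasitemia final, 37 C/5% CO2; decreased signal taken as growth inhibition.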
CHX counter – counter-screen hit for Shiga toxin inhibitors, cycloheximide; cell reporter, cycloheximide protein synthesis inhibition counterscreen; max response, %; 300,000 tested, 12% active; AID 2314; in the data active means max response mostly above about 13%, no sharp cut-off; inactive means mostly below about 14%; further: read at 38.3 µM for the half of the compounds with a filed dose; 0% is about no effect
* marks the source's active call; other numbers are inactive results; [ ] = remark or other dose. Unless noted, the call rests on the fitted dose curve; in most records, active means well fitted inhibition curve with a large enough effect; inconclusive means small, poorly fitted or top-dose-only effect, or another doubt; inactive means no such curve, though single readings can be large or run the other way.

What do the screens show for `O=c1cc(C(Cl)(Cl)Cl)oc2c1ccc1ccccc12`?
Shiga inhibitor: 21.6; LmPK inh: 0.2%; Pf growth 96h: 0.262µM*; Pf growth 48h: 0.131µM*; CHX counter: -1.3

How did O/N=C/c1ccc2cccc(OCc3ccccc3)c2n1 do in these assays?
Shiga inhibitor: -5.1; LmPK inh: 4.1%; Pf growth 96h: -1.4%; Pf growth 48h: 8.6%; CHX counter: -0.9

What do the screens show for `CS(=O)(=O)c1ccc2nc(NC(=O)CCNC(=O)c3ccccc3Cl)sc2c1`?
Pf growth 96h: -104.3%; Pf growth 48h: 10.4µM*

How did O=C(NC(=S)Nc1cccc([N+](=O)[O-])c1)c1ccccc1 do in these assays?
Shiga inhibitor: 78.5*; LmPK inh: -3.2%; Pf growth 96h: 62.0%; Pf growth 48h: 82.2%; CHX counter: 35.9*

Results for Cc1cc(OCC(=O)OCC(=O)NCC2CCCO2)ccc1Cl (centres undefined) ?
Pf growth 96h: 3.2%; Pf growth 48h: -5.6%

How did O=C(NCc1ccc2c(c1)OCO2)C1CCN(S(=O)(=O)c2ccc(F)cc2)CC1 do in these assays?
Shiga inhibitor: -3.2; LmPK inh: -7.2%; Pf growth 96h: inconclusive; Pf growth 48h: 5.6%; CHX counter: 2.7

What do the screens show for `CCCc1cc(C(=O)Nc2cc(Cl)ccc2O)no1`?
Shiga inhibitor: 92.4*; LmPK inh: -7.3%; Pf growth 96h: inconclusive; Pf growth 48h: inconclusive; CHX counter: 31.1*

How did O=C(COc1ccccc1Cl)Nc1cc(Cl)ccc1O do in these assays?
Shiga inhibitor: 58.7; LmPK inh: -1.2%; Pf growth 96h: 12.6%; Pf growth 48h: inconclusive; CHX counter: 12.3

What do the screens show for `N=C1SCC(=O)N1c1ccc(Cl)cc1`?
Shiga inhibitor: -6.9; LmPK inh: 3.0%; Pf growth 96h: inconclusive; Pf growth 48h: 5.0%; CHX counter: -3.9

What do the screens show for `CCN(CC)CCCN(C(=O)c1cccs1)c1nc(-c2ccc(OC)cc2)cs1`?
Shiga inhibitor: -5.0; LmPK inh: 6.8%; Pf growth 96h: -28.3%; Pf growth 48h: 13.1µM*; CHX counter: 9.4

How did CN(C)CCCN(C(=O)c1ccc(C(=O)c2ccccc2)cc1)c1nc2cc3c(cc2s1)OCCO3 do in these assays?
Shiga inhibitor: 18.7; LmPK inh: -0.1%; Pf growth 96h: inconclusive; Pf growth 48h: inconclusive; CHX counter: -3.0

How did CN(C)c1ccc(/C=C/c2ccc3c4ccccc4ccc3[n+]2-c2ccccc2)cc1 do in these assays?
Shiga inhibitor: -18.2; LmPK inh: 1.0%; Pf growth 96h: inconclusive; Pf growth 48h: 8.28µM*; CHX counter: -2.6

How did CCCCn1c(N)c(N(CCOC)C(=O)C2CCN(S(=O)(=O)c3ccc(C)cc3)CC2)c(=O)[nH]c1=O do in these assays?
Pf growth 96h: -11.4%; Pf growth 48h: 9.2%

Results for COc1ccc(C(=O)N2CCN(c3cccc(C)c3C)CC2)cc1S(=O)(=O)NC1CC1 ?
Pf growth 96h: inconclusive; Pf growth 48h: -79.3%

How did O=C(CC(=O)c1ccccc1)Nc1cccnc1Cl do in these assays?
Shiga inhibitor: 73.3*; LmPK inh: -9.6%; Pf growth 96h: -3.5%; Pf growth 48h: 95.3%; CHX counter: 44.0*

What do the screens show for `CCCCCCCCNC(CO)(CO)CO`?
Shiga inhibitor: -16.0; LmPK inh: -2.4%; Pf growth 96h: 32.4%; Pf growth 48h: 13.3%; CHX counter: 0.7

How did O=C(CSc1nnc(-c2ccc(Cl)cc2)o1)N1CCOCC1 do in these assays?
Shiga inhibitor: 81.1*; LmPK inh: -4.5%; Pf growth 96h: 1.9%; Pf growth 48h: 88.8%; CHX counter: 53.1*

What do the screens show for `Nc1nc2ccc(NC(=O)c3ccco3)cc2s1`?
Shiga inhibitor: 107.0*; LmPK inh: -8.8%; Pf growth 96h: 58.9%; Pf growth 48h: 103.5%; CHX counter: 50.8*

What do the screens show for `COc1ccc(S(N)(=O)=O)cc1C(=O)OCC(=O)N1CC(=O)Nc2ccccc21`?
Pf growth 96h: 4.9%; Pf growth 48h: 63.7%

Results for O=C(Nc1ccccc1)C1=C[C@H](c2ccc(Br)cc2)C[C@H](OCc2ccc(CO)cc2)O1 ?
Shiga inhibitor: 69.2*; LmPK inh: 4.5%; Pf growth 96h: inconclusive; Pf growth 48h: -26.1%; CHX counter: 41.1*

Results for Cn1cc(SCC(=O)Nc2ccc3c(c2)OCCO3)c2ccccc21 ?
Shiga inhibitor: 63.3*; LmPK inh: 0.8%; Pf growth 96h: 33.4%; Pf growth 48h: 28.1%; CHX counter: 24.2*

Results for CSCc1cccc(C(=O)OC(C)C(=O)Nc2c(C)n(C)n(-c3ccccc3)c2=O)c1 (centres undefined) ?
Pf growth 96h: inconclusive; Pf growth 48h: -2.5%

Results for O=C(COc1ccc(Cl)cc1)Nc1nc(-c2ccncc2)cs1 ?
Shiga inhibitor: -4.1; LmPK inh: -13.2%; Pf growth 96h: inconclusive; Pf growth 48h: -9.1%; CHX counter: 1.3

How did Cc1ccc(S(=O)(=O)N2CC3(C)CN(S(=O)(=O)c4ccc(C)cc4)CC(C)(C2)C3)cc1 do in these assays?
Shiga inhibitor: 1.8; LmPK inh: 4.4%; Pf growth 48h: inconclusive; CHX counter: -5.5

How did O=C(CCNC(=O)c1ccccc1Cl)Nc1nc2ccc(F)cc2s1 do in these assays?
Pf growth 96h: 142.2%; Pf growth 48h: 152.5%

What do the screens show for `CCCCOc1ccc2ccccc2c1C=O`?
Shiga inhibitor: 67.7; LmPK inh: -0.2%; Pf growth 96h: 38.8%; Pf growth 48h: -1.5%; CHX counter: 31.6*

What do the screens show for `CCOC(=O)c1oc2nc3c(cc2c1N)COC(C)(C)C3`?
Shiga inhibitor: 81.9*; LmPK inh: -2.3%; Pf growth 96h: 0.6%[5.75 µM]; Pf growth 48h: 18.9%; CHX counter: 20.1*

Results for CC(=O)Nc1nc(C2CC2)cc(-c2ccccc2)c1C#N ?
Shiga inhibitor: 5.7; LmPK inh: -5.2%; Pf growth 96h: inconclusive; Pf growth 48h: 5.4%; CHX counter: -5.0

What do the screens show for `O=C(C1CCCN(Cc2cccc(Cl)c2)C1)N1CCCCC1` (centres undefined)?
Shiga inhibitor: -2.2; LmPK inh: 2.6%; Pf growth 96h: -7.6%; CHX counter: -0.1

Results for COc1ccccc1N1CCN(C(c2cccs2)c2nnnn2C2CCCC2)CC1 (centres undefined) ?
Shiga inhibitor: -12.1; LmPK inh: 3.1%; Pf growth 96h: 137.3%; Pf growth 48h: 13.1µM*; CHX counter: -1.4

How did CCCCNC(=O)c1cc2cc(CC)ccc2[nH]1 do in these assays?
Shiga inhibitor: -3.6; LmPK inh: 4.0%; Pf growth 96h: inconclusive; Pf growth 48h: inconclusive; CHX counter: 14.4*

Results for COc1cccc(C2=NOC(C(=O)NCCN3CCOCC3)C2)c1 (centres undefined) ?
Shiga inhibitor: 18.1; LmPK inh: -3.2%; Pf growth 96h: 8.28µM*; Pf growth 48h: inconclusive; CHX counter: -2.2

Results for Cc1ccc(S(=O)(=O)CCc2nc3ccccc3s2)cc1C ?
Shiga inhibitor: 25.4; LmPK inh: -4.0%; Pf growth 96h: -23.1%; CHX counter: 13.3*

Assay outcomes as filed in PubChem.
